From PubChem BioAssay (NCATS)
Records with an inconclusive call do not appear. Unless noted, the call rests on the fitted dose curve; in most records, active means well fitted curve in either direction with a large enough effect (not every such curve was filed as active); inconclusive means small, poorly fitted or top-dose-only effect, or another doubt; inactive means flat fitted curve, though single readings scatter.

System: not listed separately
Experiment: NFAT Signaling Pathway (AID 444);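 further: carbachol stimulus at about its EC50 of 1 µM final; on the % scale 0 is the no-effect control and ±100 the full control effect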
Conditions: Jurkat NFAT-bla M1, carbachol, beta-lactamase ratio, 5 h; at 7.69 µM (top of the series) unless noted
Outline: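 Jurkat cells carrying an NFAT-driven β-lactamase reporter and co-transfected muscarinic M1 receptor were treated with compound plus carbachol (1 uM final, an EC50 level) for 5 h at 37 °C. CCF4 loading followed for 1 h at RT; 460/530 nm ratio gave %activity.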

Activity change, negative = inhibition, inactive:
COc1ccc(Oc2ncc3nc(C)c(=O)n(-c4ccccc4)c3n2)cc1 -10.3%
CN(C)Cc1ccccc1-c1nc(NCc2cccs2)c2ccccc2n1 -24.9%
CCNc1ncc2nc(-c3ccc(Cl)cc3)c(=O)n(C[C@H]3CCCO3)c2n1 4.01%
COc1ccc(-n2c(=O)c(-c3cccs3)nc3cnc(N(C)C)nc32)cc1 -4.88%
Cn1cc(-c2nc3cnc(Oc4ccccc4)nc3n(C3CC3)c2=O)c2ccccc21 9.34%
O=c1c(-c2cccs2)nc2cnc(N3CCOCC3)nc2n1Cc1ccc(F)cc1 27.2%
O=c1c(-c2cc(F)cc(F)c2)nc2cncnc2n1Cc1ccccc1 -18%
c1ccc(Nc2cc(-c3ccoc3)ncn2)cc1 -0.633%
COc1ccc(Oc2ncc3nc(-c4cn(C)c5ccccc45)c(=O)n(C4CC4)c3n2)cc1 9.91%
COCCNc1ncncc1-c1c(C)noc1C -1.26%
O=c1c(-c2cccs2)nc2cnc(N3CCOCC3)nc2n1Cc1cccs1 -8.44%
CN(C)c1ncc2nc(-c3cn(C)c4ccccc34)c(=O)n(C[C@H]3CCCO3)c2n1 3.82%
CN(Cc1ccco1)c1ncncc1-c1ccoc1 -18.1%

System: not listed separately
Experiment: Stat Signaling Pathway (AID 446);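 further: ME-180 cervical cancer cells given 40 pM IL-6 alongside compound; SIE-controlled beta-lactamase reporter measured as 460/530 nm FRET emission ratio; on the % scale 0 is the no-effect control and ±100 the full control effect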
Conditions: ME-180 (cervical carcinoma) SIE beta-lactamase reporter, IL-6 stimulated, 5 h; at 7.69 µM (top of the series) unless noted
Outline: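 IL-6/STAT signaling read in ME-180 cells via an SIE beta-lactamase reporter. Stimulus was 40 pM IL-6 (its AC50) for 5 hrs, so both activation and inhibition register.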

activity, negative = inhibition, inactive:
CN(C)Cc1ccccc1-c1cc(N(C)Cc2ccco2)ncn1 -3.48%
c1cncc(-c2cncnc2NC2CCNCC2)c1 5.17%
Cn1cc(-c2nc3cnc(Oc4ccccc4)nc3n(C)c2=O)c2ccccc21 24.9%
O=c1c(-c2cc(F)cc(F)c2)nc2cncnc2n1-c1ccccc1 -16.9%
CN(Cc1ccco1)c1ncncc1-c1ccccc1Cl 3.72%
O=c1cnc2cnc(N3CCOCC3)nc2n1CCc1ccccc1 -10.2%
CC(=O)NCCNc1ncncc1-c1ccccc1C 8.22%
COCCn1c(=O)cnc2cnc(Oc3ccccc3)nc21 -13.1%
COCCn1c(=O)c(-c2ccc(Cl)cc2)nc2cnc(Oc3cccc(Cl)c3)nc21 -8.1%
COc1cccc(Nc2ncc3nc(-c4ccccc4)c(=O)n(Cc4cccs4)c3n2)c1 21.9%
CN(C)c1ncnc2ccc(-c3cccnc3)cc12 9.76%
CN(Cc1ccco1)c1ncncc1-c1cccc(C#N)c1 7.25%
O=c1c(-c2ccc(F)cc2)nc2cnc(N3CCOCC3)nc2n1Cc1cccs1 18.2%
COc1ccc(-n2c(=O)c(-c3cccs3)nc3cnc(N(C)C)nc32)cc1 -9.54%
O=c1c(-c2cc(F)cc(F)c2)nc2cncnc2n1Cc1ccccc1 -8.19%
c1ccc(Nc2cc(-c3ccoc3)ncn2)cc1 -2.05%
COc1ccc(Oc2ncc3nc(-c4cn(C)c5ccccc45)c(=O)n(C4CC4)c3n2)cc1 19%
Cc1noc(C)c1-c1ccc2ncnc(Nc3ccc(F)cc3)c2c1 -24.6%
Cc1noc(C)c1-c1ccc2ncnc(N(C)C)c2c1 -14.9%
CC(=O)NCCNc1ncnc2ccc(-c3c(C)noc3C)cc12 -17.9%
CN(C)c1ncc2nc(-c3cn(C)c4ccccc34)c(=O)n(C[C@H]3CCCO3)c2n1 -10.1%
CN(Cc1ccco1)c1ncncc1-c1ccoc1 -2%

Biological target: Glucocorticoid receptor (Homo sapiens) (UniProt P04150)
Sequence (P04150 whole entry, looked up): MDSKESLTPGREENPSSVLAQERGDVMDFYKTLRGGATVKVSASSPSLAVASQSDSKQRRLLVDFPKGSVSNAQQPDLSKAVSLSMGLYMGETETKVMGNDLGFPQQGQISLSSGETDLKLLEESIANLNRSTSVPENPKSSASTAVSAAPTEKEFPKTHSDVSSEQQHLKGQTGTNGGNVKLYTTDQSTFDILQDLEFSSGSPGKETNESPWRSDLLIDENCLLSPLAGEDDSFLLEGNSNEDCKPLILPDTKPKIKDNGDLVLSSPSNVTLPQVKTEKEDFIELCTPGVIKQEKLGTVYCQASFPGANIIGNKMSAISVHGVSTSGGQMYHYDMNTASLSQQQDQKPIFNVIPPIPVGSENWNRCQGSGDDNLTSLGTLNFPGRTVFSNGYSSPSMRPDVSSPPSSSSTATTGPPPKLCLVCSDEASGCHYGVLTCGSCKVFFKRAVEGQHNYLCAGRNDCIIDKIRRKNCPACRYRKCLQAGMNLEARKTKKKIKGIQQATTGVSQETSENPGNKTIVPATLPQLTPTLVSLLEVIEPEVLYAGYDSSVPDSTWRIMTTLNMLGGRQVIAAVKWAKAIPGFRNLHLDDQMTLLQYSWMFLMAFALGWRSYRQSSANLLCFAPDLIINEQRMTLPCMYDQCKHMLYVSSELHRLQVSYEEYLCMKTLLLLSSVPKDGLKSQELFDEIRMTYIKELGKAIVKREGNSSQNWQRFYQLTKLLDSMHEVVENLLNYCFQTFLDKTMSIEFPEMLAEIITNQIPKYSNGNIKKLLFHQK
Experiment: GR-GFP Redistribution (AID 450;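 active means compounds whose dose series gives a full or clear partial fitted curve of increased nuclear translocation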; further: potency means the concentration at half of the fitted maximal effect)
Conditions: U2OS GR-GFP nuclear translocation, laser cytometry, 2 h

Potency, inactive:
CN(C)Cc1ccccc1-c1cc(N(C)Cc2ccco2)ncn1 > 46 µM
c1cncc(-c2cncnc2NC2CCNCC2)c1 > 46 µM
Cn1cc(-c2nc3cnc(Oc4ccccc4)nc3n(C)c2=O)c2ccccc21 > 9.22 µM
CN(C)c1ncc2nc(-c3ccccc3)c(=O)n(-c3ccccc3)c2n1 > 9.22 µM
CN1CCN(c2ncc3nc(-c4cc(F)cc(F)c4)c(=O)n(C4CC4)c3n2)CC1 > 9.22 µM
O=c1c(-c2ccc(F)cc2)nc2cnc(N3CCNCC3)nc2n1Cc1ccc(F)cc1 > 9.22 µM
CN(Cc1ccco1)c1ncncc1-c1ccccc1Cl > 46 µM
O=c1cnc2cnc(N3CCOCC3)nc2n1CCc1ccccc1 > 9.22 µM
CN1CCN(c2ncncc2-c2ccc(C(=O)N(C)C)cc2)CC1 > 46 µM
COCCn1c(=O)c(-c2ccc(Cl)cc2)nc2cnc(Oc3cccc(Cl)c3)nc21 > 9.22 µM
COc1ccc(CNc2ccnc(-c3ccc4c(c3)OCO4)n2)c(OC)c1 > 46 µM
COc1ncc2nc(-c3cc(F)cc(F)c3)c(=O)n(C)c2n1 > 9.22 µM
COc1cccc(Nc2ncc3nc(-c4ccccc4)c(=O)n(Cc4cccs4)c3n2)c1 > 9.22 µM
COc1ccc(-c2nc3cnc(N4CCN(C)CC4)nc3n(Cc3ccc(F)cc3)c2=O)cc1 > 9.22 µM
COCCn1c(=O)c(-c2cc(F)cc(F)c2)nc2cnc(N3CCOCC3)nc21 > 9.22 µM
CN(C)c1ncnc2ccc(-c3cccnc3)cc12 > 46 µM
CCNc1ncc2nc(-c3cn(C)c4ccccc34)c(=O)n(Cc3cccc(OC)c3)c2n1 > 9.22 µM
COc1ccc(Oc2ncc3nc(C)c(=O)n(-c4ccccc4)c3n2)cc1 > 9.22 µM
CN(Cc1ccco1)c1ncncc1-c1cccc(C#N)c1 > 46 µM
O=c1c(-c2ccc(F)cc2)nc2cnc(N3CCOCC3)nc2n1Cc1cccs1 > 9.22 µM
CCNc1ncc2nc(-c3ccc(Cl)cc3)c(=O)n(C[C@H]3CCCO3)c2n1 > 9.22 µM
Cn1cc(-c2nc3cnc(Oc4ccccc4)nc3n(C3CC3)c2=O)c2ccccc21 > 9.22 µM
O=c1c(-c2cccs2)nc2cnc(N3CCOCC3)nc2n1Cc1ccc(F)cc1 > 9.22 µM
O=c1c(-c2ccc(F)cc2)nc2cnc(Nc3ccccc3)nc2n1C[C@H]1CCCO1 > 9.22 µM
O=c1c(-c2cc(F)cc(F)c2)nc2cncnc2n1Cc1ccccc1 > 9.22 µM
COCCNc1ncncc1-c1c(C)noc1C > 46 µM
Cc1noc(C)c1-c1ccc2ncnc(Nc3ccc(F)cc3)c2c1 > 46 µM
Cc1noc(C)c1-c1ccc2ncnc(N(C)C)c2c1 > 46 µM
CC(=O)NCCNc1ncnc2ccc(-c3c(C)noc3C)cc12 > 46 µM
CN(C)c1ncc2nc(-c3cn(C)c4ccccc34)c(=O)n(C[C@H]3CCCO3)c2n1 > 9.22 µM
CN1CCN(c2ncc3nc(-c4ccc(Cl)cc4)c(=O)n(Cc4cccs4)c3n2)CC1 > 9.22 µM
